# High-throughput results: PubChem, Buhrlage Lab, Dana-Farber Cancer Institute and Novartis Institutes for BioMedical Research (Cambridge, Mass)
# Only some compounds are listed: those with a hit (about 11% of all), similar ones and a draw of the others.
# USP30 inh = inhibitors of human USP30 deubiquitinase | Q70CQ3 | purified USP30, Ub-rhodamine cleavage fluorescence | inhibition, % at 25 µM | 47,000 compounds, 5.3% hits | AID 1645860
# USP17 block = blocks human USP17 ubiquitin-rhodamine cleavage; AID 1645855; inhibition, % at 50 µM; purified USP17, Ub-rhodamine cleavage fluorescence, 3 h; 47,000 compounds, 6.5% hits
# USP28 inh = human USP28 deubiquitinase inhibition | inhibition, % at 25 µM | Q96RU2 | AID 1645857 | 47,000 compounds, 3% hits | purified USP28, Ub-rhodamine cleavage fluorescence, 30 min
# Target sequence (Q96RU2 whole entry, looked up): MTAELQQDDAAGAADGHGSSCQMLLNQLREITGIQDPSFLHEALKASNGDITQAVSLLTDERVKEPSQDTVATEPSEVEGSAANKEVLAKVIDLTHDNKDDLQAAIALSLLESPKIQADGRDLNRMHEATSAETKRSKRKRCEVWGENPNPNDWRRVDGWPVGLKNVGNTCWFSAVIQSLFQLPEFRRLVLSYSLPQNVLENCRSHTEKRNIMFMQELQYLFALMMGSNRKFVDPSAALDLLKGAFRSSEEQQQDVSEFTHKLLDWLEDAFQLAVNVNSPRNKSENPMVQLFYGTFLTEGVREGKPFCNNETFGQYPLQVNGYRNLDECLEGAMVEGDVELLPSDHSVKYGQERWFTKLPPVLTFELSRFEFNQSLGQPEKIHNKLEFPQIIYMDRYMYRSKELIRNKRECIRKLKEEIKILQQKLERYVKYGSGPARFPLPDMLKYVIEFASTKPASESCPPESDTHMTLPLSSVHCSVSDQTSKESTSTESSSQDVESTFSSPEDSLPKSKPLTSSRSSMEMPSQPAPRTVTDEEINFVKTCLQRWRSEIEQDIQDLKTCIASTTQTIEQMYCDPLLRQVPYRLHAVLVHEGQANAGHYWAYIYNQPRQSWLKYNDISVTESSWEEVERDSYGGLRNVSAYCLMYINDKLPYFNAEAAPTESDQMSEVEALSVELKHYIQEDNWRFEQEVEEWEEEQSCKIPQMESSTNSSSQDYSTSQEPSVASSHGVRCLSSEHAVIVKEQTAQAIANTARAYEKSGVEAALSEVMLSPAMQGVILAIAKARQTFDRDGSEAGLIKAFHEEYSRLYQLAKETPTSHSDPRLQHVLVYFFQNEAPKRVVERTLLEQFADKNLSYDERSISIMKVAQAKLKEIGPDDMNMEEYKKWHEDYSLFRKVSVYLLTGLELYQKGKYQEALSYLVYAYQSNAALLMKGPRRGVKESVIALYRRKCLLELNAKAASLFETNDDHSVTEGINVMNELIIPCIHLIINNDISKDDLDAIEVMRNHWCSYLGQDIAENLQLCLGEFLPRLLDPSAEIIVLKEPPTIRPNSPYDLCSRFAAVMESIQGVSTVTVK
# Active calls of the source: *; i = inactive; x = no result shown. Rule as the data show it: active = inhibition above about 30%; inactive = the rest.
SMILES,USP30 inh,USP17 block,USP28 inh
O=C(Nc1cccc(-c2nc3ncccc3o2)c1)c1cccc(-c2cc3ccccc3oc2=O)c1,67.2*,68.0*,69.5*
Cc1ccc(NC(=O)N2CCCC3(CCCN3S(C)(=O)=O)C2)cc1 (stereo not drawn),18.0,6.2,10.8
CCc1cccc(-n2nnnc2N2CCN(C(=O)Nc3cccc(F)c3)CC2)c1,-8.6,-9.8,-12.4
O=C(NCc1ccc(F)cc1)C1CCN(c2cnc(N3CCCCC3)nc2)CC1,-10.0,5.0,69.2*
O=C(Nc1ccc(Cl)cc1Cl)c1ccn(COc2ccccc2F)n1,44.9*,35.7*,17.6
CCN(CC)c1ccc2ccc(C(=O)N3CCCC3)cn12,-105.3,-52.1,-33.8
CC(NC(=O)c1ccccc1)c1nc(-c2ccc(S(=O)(=O)N3CCCC3)cc2)no1 (stereo not drawn),16.8,43.5*,15.9
CS(=O)(=O)N1CCC2(CCC(c3cccnc3)c3ccccc32)CC1 (stereo not drawn),2.3,-7.8,2.6
Fc1ccc(-c2cnc(NCCc3c[nH]c4ccccc34)nc2)cc1,17.1,x,0.4
CCCCN(C)C(=O)Cn1c(C2CC(=O)N(Cc3ccc(F)cc3)C2)nc2ccccc21 (stereo not drawn),4.8,48.2*,-7.2
CCC(CO)Nc1ncnc2c1oc1nc(CC(C)C)c3c(c12)CCC3 (stereo not drawn),8.8,-15.3,-0.7
Cc1ccccc1C(=O)N1CCC(C(N)=O)(N2CCCCC2)CC1,24.8,14.1,9.0
CCOc1ccc(S(=O)(=O)N2CCN=C2N2CCN(C)CC2)cc1,-2.7,4.5,0.8
COc1ccc(CCNC(=O)c2cn(-c3ccc(F)cc3)nn2)cc1OC,61.5*,34.2*,8.7
O=C(COc1ccc2ccccc2c1)Nc1ccc2c(c1)CCC2,13.3,16.1,11.5
O=C(COc1ccccc1-c1nnc(-c2ccccc2)o1)Nc1ccccc1Cl,8.5,8.8,4.8
CCOc1ccc2c(c1)c(=O)c(C(=O)c1ccccc1)cn2CC(=O)Nc1ccc2c(c1)OCCO2,68.9*,-0.3,15.2
O=C(Nc1ccc(Cl)cc1)c1ccc2nncn2c1,-4.8,0.3,5.2
CN(C)C(=O)c1csc2nc(-c3ccc(NC(=O)Cc4ccc(F)cc4)cc3)cn12,-17.4,-21.6,-0.2
COc1cc(C(=O)Nc2cc(-c3ccc(F)c(F)c3)no2)cc(OC)c1OC,-22.0,-8.9,-14.7
Cc1sc2nc(CN3CCC(C)CC3)nc(N3CCC(C)CC3)c2c1C,-0.4,2.1,0.0
Cc1cc(=O)n(CC(=O)Nc2ccccc2F)c(Nc2ccc(F)cc2)n1,83.2*,44.4*,39.3*
COc1ccc(C(=O)Nc2cccc(-c3nc4ncccc4o3)c2)cc1,-18.7,-9.1,-7.0
O=C(Nc1ccc(F)cc1)c1cn(CC(O)c2ccc3c(c2)OCO3)nn1 (stereo not drawn),15.3,1.8,0.4
CCN(C(=O)c1cccc(NC(=O)c2ccccc2)c1)c1ccccc1,0.6,-23.8,2.9
SMILES,USP30 inh,USP17 block,USP28 inh
COc1ccccc1CC(NC(C)=O)C(=O)NC1CCN(C(=O)c2cnccn2)CC1 (stereo not drawn),16.4,9.1,3.0
Cc1ccc(CSc2ccc3nnc(-c4cccnc4)n3n2)cc1,x,-4.1,x
COc1ccc(C(=O)Nc2ccc(-c3nc4ncccc4o3)cc2)cc1Br,26.1,32.4*,20.6
Cc1nnc(NCc2ccccc2Cl)[nH]c1=O,-13.2,-18.4,-5.0
Cc1cccc(/C=C/c2nc3ccc([N+](=O)[O-])cc3s2)c1,-59.0,43.1*,-9.8
Cc1cc(C(=O)NCc2cccc([C@@H]3NC(=O)N[C@H]4OCCC[C@H]43)c2)on1,14.0,0.7,10.3
CCc1ccc(-n2c(=O)c3ccccc3n(CC(=O)NC3CCCC3)c2=O)cc1,51.6*,62.4*,31.1*
COc1cccc(NC(=O)N2CCC3(C2)C(=O)N(C)c2ccccc23)c1 (stereo not drawn),-20.5,-14.1,-5.6
O=C(COc1ccc(F)cc1)NC(c1ccc(F)cc1)c1nnc(-c2ccccc2)o1 (stereo not drawn),10.8,6.3,4.8
CC(C)(C)c1cc2nc(C3CCN(Cc4ccccn4)CC3)cc(N)n2n1,-57.0,-39.7,-24.2
COc1ccc(-c2oc3ncnc(NCc4ccco4)c3c2-c2ccc(OC)cc2)cc1,13.7,30.3*,9.6
O=C(/C=C/c1ccc(F)cc1)Nc1ccc2c(c1)OCCO2,19.8,7.0,86.2*
COc1cc(-c2oc3cc(OC)c(OC)c(O)c3c(=O)c2OC)ccc1O,-28.2,1.4,-7.9
CCN1CCC2(CC1)N=C(c1ccc3c(c1)OCO3)CC(c1ccccc1O)N2 (stereo not drawn),-24.3,-7.1,-11.4
CCc1ccc(NC(=O)Cn2cnc3c(nc4n3CCCCC4)c2=O)cc1,16.9,-10.2,7.4
Cc1ccc(Cn2c(C(=O)O)c(CNCCC3=CCCCC3)c3ccccc32)cc1,15.9,24.0,39.2*
O=C(c1ccc2ccccc2c1)N1CCN(c2ccc(-n3cccn3)nn2)CC1,-12.7,0.5,-7.2
C=C(C)CSc1nc(CC)nc2sc3c(c12)CC(C)(C)OC3,1.0,0.0,24.9
COC(=O)c1cc2sccc2n1CC(=O)Nc1cccc(SC)c1,36.0*,27.7,17.4
Cc1cc2cc(CCNC(=O)/C=C\c3ccccc3)c(=O)[nH]c2cc1C,-10.5,18.0,-7.7
COc1ccc(-c2nc(Cn3nnc(C(=O)Nc4ccc(C)cc4C)c3N)c(C)o2)cc1,57.2*,28.9,6.9
Cc1cccc(C)c1NC(=O)CSc1ncnc2c1cnn2-c1ccc(Cl)cc1,-13.7,-0.1,-1.8
CC1=C(c2ccc(F)cc2)S(=O)(=O)NC1=NCC(=O)Nc1c(C)cccc1C,14.4,17.2,2.4
O=C1NC2(COC3(CCN(Cc4ccccc4)CC3)C2)Nc2ccc(Cl)cc21 (stereo not drawn),i,-98.3,-222.6
Cc1ccc(OCC(=O)Nc2cccc(-c3nc4ncccc4o3)c2)c(C)c1,59.0*,19.8,15.9
SMILES,USP30 inh,USP17 block,USP28 inh
Cc1cc(C(=O)Nc2nc3c(s2)CN(C(=O)c2cc(-c4ccccc4)n[nH]2)CC3)no1,-176.5,-61.6,-65.6
COc1ccccc1NC(=O)N[C@H]1C[C@H]2CN(C)c3ccccc3CN2C1,-21.6,-21.4,-11.4
CC(Nc1ccccc1)c1nc2scc(-c3ccccc3)c2c(=O)[nH]1 (stereo not drawn),1.1,14.6,-7.5
COc1ccc(Cl)cc1NC(=O)c1ccc(S(=O)(=O)N2CCCCC2)cc1,-1.6,-13.5,-1.0
CC(C)C(=O)N1CC[C@H]2COC(=O)N(Cc3ccccc3)[C@@H]2C1,9.3,5.0,2.0
O=C(CSc1nnc(C2CC2)n1-c1ccccc1)c1ccc(F)c(F)c1,32.2*,2.8,6.4
c1ccc(Cc2nn3c(-c4ccncc4)nnc3c3ccccc23)cc1,36.0*,48.8*,0.7
CC(C)NC(=O)N1CCc2nc(C(=O)N3CCOCC3)sc2CC1,-28.4,-19.9,-10.1
O=C(Nc1ccccc1-c1nc(-c2ccccn2)no1)c1cc(Cl)ccc1Cl,59.9*,55.6*,43.6*
